The values below come from PubChem BioAssay.

Assay [1] has as its system Human papillomavirus type 1a protein E7 (residues 44-93). As to the kind of experiment: HPV1a E7 fragment binders on microarrays, primary screen, biochemical, small-molecule microarray, residues 44-93, 635 nm fluorescence (AID 1108).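 Note: E7 fragment applied at 1 µg/mL in TBST for 1 h at 4 C; score combines spot fluorescence with its signal to noise ratio.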 Conditions: small-molecule microarray binding, fluorescence 635 nm; higher = more signal.
The nature of assay [2]: modulators of HCV replicon luciferase signal, primary screen, HCV replication inhibitor project, Huh7 cells, luciferase reporter (AID 1109).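 Note: huh7 hepatoma cells harbouring a luciferase neomycin HCV replicon reporter; luciferase luminescence as measure of HCV replicon replication; test concentration not given here.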 Conditions: 48 h, higher = more signal.
Assay [3] has as its target Left-right determination factor 2 (Homo sapiens) (UniProt O00292). As to the kind of experiment: LEFTY2 binders on small-molecule microarrays, primary screen, biochemical, small-molecule microarray, 635 nm fluorescence scan (AID 1110). Conditions: LEFTY2 binding, higher = more signal.
Assay [4] deals with Calmodulin-1 (Homo sapiens) (UniProt P0DP23). As to the kind of experiment: CALM1 binders on microarrays, EGTA buffer, profiling panel, biochemical, small-molecule microarray, Cy5-labelled CALM1 (AID 1111).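 Note: labelled calmodulin applied in Tris saline Tween buffer holding calcium plus EGTA and DTT.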 Conditions: Cy5-CALM1 binding fluorescence, higher = more signal.
For assay [5] the target is unchanged. Nature of the assay: calcium-bound CALM1 binders on microarrays, profiling panel, artefact control for SMM control-protein annotation, biochemical, small-molecule microarray, Cy5-labelled CALM1, plus calcium (AID 1112).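 Note: score merges spot fluorescence with signal to noise from triplicate slides.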 To be noted: Cy5-CALM1 binding fluorescence, higher = more signal.
The nature of assay [6]: small-molecule microarray binders of probe aWnt5a, primary screen, biochemical, biotinylated probe, 635/667 nm fluorescence (AID 1113).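 Note: score merges 667 nm fluorescence intensity with signal-to-noise per printed feature.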 To be noted: higher = more signal.
Assay [7] is described as follows: small-molecule microarray binders of probe aShh, primary screen, biochemical, biotinylated probe, 635/667 nm fluorescence (AID 1114).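 Note: probe is biotin-labelled aShh protein from a stem cell growth factor screen; measures binding of labelled protein to compounds printed on the slide; score merges feature fluorescence at 667 nm with signal-to-noise.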 Conditions: higher = more signal.
Assay [8] is described as follows: small-molecule microarray binders of probe aNog, primary screen, biochemical, biotinylated probe, 635/667 nm fluorescence (AID 1115).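 Note: probe is biotinylated aNog protein used at 0.15 µg/mL for 1 h at 4 C; z-score combines 667 nm fluorescence of each spot with its signal to noise.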 To be noted: higher = more signal.
Assay [9] deals with Torsin-1A-interacting protein 1 (Homo sapiens) (UniProt Q5JTV8). As to the kind of experiment: LAP1 binders from COS7 cell lysate, primary screen, small-molecule microarray, 635/667 nm fluorescence (AID 1116). To be noted: COS7-hLAP1 lysate binding, 635 nm fluorescence, higher = more signal.
Chain of Torsin-1A-interacting protein 1 (Homo sapiens) (Q5JTV8 whole entry, looked up): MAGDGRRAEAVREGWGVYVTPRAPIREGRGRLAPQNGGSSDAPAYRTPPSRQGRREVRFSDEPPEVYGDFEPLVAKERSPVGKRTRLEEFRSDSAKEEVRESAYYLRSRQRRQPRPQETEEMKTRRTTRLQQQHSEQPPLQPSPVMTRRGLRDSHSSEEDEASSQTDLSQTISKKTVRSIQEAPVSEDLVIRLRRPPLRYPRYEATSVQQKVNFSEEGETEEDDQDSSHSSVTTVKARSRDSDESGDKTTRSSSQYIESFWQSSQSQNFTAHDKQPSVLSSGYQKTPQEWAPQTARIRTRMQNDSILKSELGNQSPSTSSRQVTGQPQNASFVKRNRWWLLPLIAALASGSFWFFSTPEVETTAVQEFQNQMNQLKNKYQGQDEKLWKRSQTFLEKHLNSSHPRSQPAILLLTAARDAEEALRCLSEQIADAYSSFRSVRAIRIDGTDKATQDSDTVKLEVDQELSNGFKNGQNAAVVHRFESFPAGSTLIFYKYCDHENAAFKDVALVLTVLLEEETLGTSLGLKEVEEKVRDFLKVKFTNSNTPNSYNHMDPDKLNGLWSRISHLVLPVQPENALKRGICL
The target in assay [10] is Alpha-bungarotoxin (Bungarus multicinctus) (UniProt P60615). Nature of the assay: alpha-bungarotoxin binders on microarray, profiling panel, artefact control for SMM control protein annotation, biochemical, small-molecule microarray, Alexa647 label, 635/667 nm fluorescence (AID 1117). To be noted: alpha-BTX-A647 binding fluorescence, higher = more signal.
Chain of Alpha-bungarotoxin (Bungarus multicinctus) (P60615 whole entry, looked up): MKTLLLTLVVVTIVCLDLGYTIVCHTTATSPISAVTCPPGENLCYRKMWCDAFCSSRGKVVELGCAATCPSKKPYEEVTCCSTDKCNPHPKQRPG

SMILES strings stand for the structures.

Chain of Left-right determination factor 2 (Homo sapiens) (O00292 whole entry, looked up): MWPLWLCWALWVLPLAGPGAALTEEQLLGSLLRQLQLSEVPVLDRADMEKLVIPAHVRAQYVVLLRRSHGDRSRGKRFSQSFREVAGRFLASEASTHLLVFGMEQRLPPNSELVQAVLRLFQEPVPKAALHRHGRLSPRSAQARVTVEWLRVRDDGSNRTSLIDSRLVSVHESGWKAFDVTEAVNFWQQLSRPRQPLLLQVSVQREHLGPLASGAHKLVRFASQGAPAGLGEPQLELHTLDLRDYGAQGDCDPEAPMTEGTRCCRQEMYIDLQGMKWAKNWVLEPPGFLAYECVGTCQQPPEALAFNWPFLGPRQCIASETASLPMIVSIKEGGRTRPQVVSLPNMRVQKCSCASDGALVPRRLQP

On to `C=CCOC(=O)[C@H]1[C@@H]2C(=O)O[C@@H](c3ccccc3)[C@@H](c3ccccc3)N2[C@@H](c2ccc(OCCOC(=O)[C@H]3C[C@H]4C(=O)N[C@@H](CCCCNC(C)=O)C(=O)N4[C@H]3c3cccc(OCCO)c3)cc2)[C@]12C(=O)Nc1ccccc12`, for which the composite z-score in assay [1] is 1.36; in assay [3], 0.578; in [4], 2.53; in assay [5], -0.0073; in [6] it was -0.101; in [7], 0.13. In addition, the values for the composite z-score in [8], in [9] and in [10] were 0.0588, 1.22 and 0.977, respectively. Also, the z-score in assay [2] was -1.47.

Turning to `COc1ccc(-c2cc3c(c(-c4ccc(Oc5ccccc5)cc4)n2)[Si](C(C)C)(C(C)C)OC3)cn1`, the composite z-score was -0.419 in assay [1]; -0.123 in assay [3]; -0.266 in [4]; 0.211 in assay [5]; -0.206 in assay [6]; -0.0553 in [7]. The composite z-score was -0.224 in assay [8], -0.286 in [9] and 0.199 in assay [10]. Moreover, in [2], the z-score was -1.15.

Take `COc1ccccc1CN1C(=O)c2ccccc2[C@@]2(Cc3ccccc3N(CC(C)C)C2=O)[C@@H]1c1ccc(CO)cc1`: the composite z-score in assay [1] was -0.461; in [3], -0.389; in assay [4], -0.235; in assay [5], -0.69; in assay [6], -0.091; in assay [7], -0.214. Also, the values for the composite z-score in [8], in assay [9] and in assay [10] were -0.175, -0.247 and -0.257, respectively. In [2], the z-score is -0.785.

As for `C=CCOC(=O)[C@@H]1[C@H]2C(=O)O[C@H](c3ccccc3)[C@H](c3ccccc3)N2[C@H](c2ccc(OCCOC(=O)[C@@H]3C[C@@H]4C(=O)NCC(=O)N4[C@@H]3c3ccc(O)cc3)cc2)[C@@]12C(=O)Nc1ccc(I)cc12`, the composite z-score in [1] is 0.403; in assay [3], 0.902; in [4] it was 1.2; in assay [5], 0.499; in [6] it was -0.101; in assay [7] it was 0.0796. Also, the composite z-score in assay [8] is -0.175; in assay [9], 1.4; in assay [10], 0.872. In addition, the z-score in assay [2] was -1.29.

In the case of `COCCOC(=O)N1C(=O)[C@@]2(c3cc(C#CCCO)ccc31)[C@H](C(N)=O)[C@H]1C(=O)O[C@H](c3ccccc3)[C@H](c3ccccc3)N1[C@@H]2c1ccc(O)cc1`, the composite z-score in assay [1] was -0.48; in [3] it was -0.142; in assay [4] it was -0.0162; in assay [5], 0.461; in assay [6], -0.0197; in [7], -0.0035. The composite z-score in assay [8] was found to be 0.0107; in [9] it was 0.169; in assay [10], 0.244. In [2], this compound returned a z-score of 0.11.

For the compound `COC(=O)[C@H](Cc1ccccc1)N1CC2=C[C@@H](C3CC3)n3c(=O)n(C)c(=O)n3[C@H]2[C@@H]1[C@@H](O)Cc1ccccc1`, the composite z-score in [1] was 1.35; in assay [3], 0.41; in assay [4], -0.319; in [5], 0.0057; in assay [6] it was -0.0718; in assay [7] it was -0.0035. For the same compound, the composite z-score is 0.0121 in [8], 0.685 in assay [9] and -0.0518 in assay [10]. The z-score in [2] was -1.08.

`CC(C)NC(=O)[C@@H]1c2ccccc2C(=O)N(C2Cc3ccccc3C2)[C@H]1c1ccc(CO)cc1`: the composite z-score was 1.41 in [1]; 0.25 in assay [3]; 0.344 in assay [4]; -0.225 in assay [5]; 0.0142 in assay [6]; -0.366 in assay [7]. The composite z-score in assay [8] is -0.449; in assay [9], 0.724; in assay [10], 0.399. Besides, the z-score in assay [2] is -1.31.

As to `C=C(CCCC)/C(=C/C[C@H](OC(C)=O)c1ccccc1OCCO)c1cc(C(=O)OC)ccc1OC`, the composite z-score in [1] is 0.0187; in assay [3], -0.264; in [4] it was -0.621; in [5], -0.803; in assay [6], -0.12; in assay [7], 0.0048. Moreover, the composite z-score was -0.0184 in assay [8], 0.233 in assay [9] and 0.439 in [10]. Besides, in assay [2], the z-score was -2.06.

For `O=C1c2ccccc2[C@](Cc2ccccc2I)(C(=O)NCCN2CCOCC2)[C@H](c2ccc(CO)cc2)N1C1CCCCC1`, the composite z-score in assay [1] was found to be 0.994; in assay [3], 0.804; in assay [4], 1.13; in assay [5], 0.315; in assay [6] it was 0.0286; in [7], 0.359. In addition, the composite z-score was 0.0308 in [8], 0.494 in assay [9] and 1.83 in assay [10]. Further, the z-score in [2] is -2.48.

With `COc1ccc(C(=O)Nc2ccc(CN3C(=O)[C@]4(O[C@H](CCO)[C@@H]([Si](C)(C)c5ccc(OC)cc5)[C@@H]4C)c4ccccc43)cc2)cc1`, the composite z-score in assay [1] is 1; in [3], 0.202; in assay [4], 0.564; in assay [5], -0.314; in assay [6] it was 0.026; in assay [7], 0.014. The composite z-score in [8] is -0.226; in [9], 0.432; in assay [10] it was 0.509. For the same compound, the z-score in assay [2] is -5.09.

Take `CC(C)c1ccc(NN2C(C(O)c3ccc(B(O)O)cc3)C=CC3C(=O)N(c4ccccc4)C(=O)C32)cc1` (stereo not given): the composite z-score in [1] was 1.25; in [3], -0.355; in [4] it was 2.02; in assay [5], 1.08; in assay [6] it was 0.0324; in assay [7], -0.0362. Besides, the results for the composite z-score in [8], in assay [9] and in assay [10] were 2.19, 2.08 and 1.27, respectively. The z-score in assay [2] stood at 4.39.
